Bioassay records deposited in PubChem by National Center for Advancing Translational Sciences (NCATS).
NPC1 prom act = qHTS Assay for NPC1 Promoter Activators; Huh7 NPC1 promoter luciferase reporter, 24 h; AID 485313, 2010; Potency, µM (top dose mostly 9.22 µM), hits mostly activators; 2.4% of 320,000 active; also: nearly all actives have a fitted effect of over 60% in size
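Huh7 reporter cells (NPC1 promoter driving luciferase) are dosed with compound for 24 h at 37 °C, 5% CO2; luciferase detection reagent is then added and luminescence measured after 10 min at ambient temperature.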
SMN2 splice up = qHTS Assay for Enhancers of SMN2 Splice Variant Expression; 2.8% of 210,000 active; Potency, µM (series often up to 46.1 µM), usual class: activators; HEK293 SMN2-luciferase splicing reporter, luminescence, 30-36 h; also: nearly all actives have a fitted effect of over 55% in size
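HEK293 cells carry an SMN2 minigene-luciferase reporter in which exon 7 inclusion puts luciferase in frame. Cells were seeded at 2000 cells/well, attached for 10-12 hours, then exposed to compounds for 30-36 hours at 37C before ONE-Glo luminescence.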
KinaseGlo FLuc = Counterscreen for Luciferase (Kinase-Glo TM) Inhibition; Kinase-Glo luciferase, ATP luminescence, 8 min; Potency, µM (titrated, usually from 38.3 µM), usual class: inhibitors; 0.28% of 200,000 active; AID 1379, 2008; also: nearly all actives have a fitted effect of over 60% in size
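Compounds were added to a substrate mix at pH 7.2 (50 mM imidazole, 10 uM ATP, within the enzyme's linear range), followed by Kinase-Glo detection reagent; luminescence was measured after 8 minutes at ambient temperature.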
Rab9 promoter act = qHTS Assay for Rab9 Promoter Activators; 2.8% of 320,000 active; Huh7 Rab9 promoter-luciferase reporter, luminescence, 24 h; AID 485297, 2010; Potency, µM (titrated, usually from 9.22 µM), usual class: activators; also: nearly all actives have a fitted effect of over 60% in size
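Luminescence from Amplite-detected luciferase (10 minutes, ambient) reports Rab9 promoter activation. Before that, stable Rab9-luciferase Huh7 cells (1500/well, reduced-serum OP-MEM I plus 10% FBS) were exposed to compound for 24 hours at 37C.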
FLuc counter = qHTS profiling assay for firefly luciferase inhibitor/activator using purifed enzyme and Km concentrations of substrates (counterscreen for miR-21 project); Luciferin 4-monooxygenase (Photinus pyralis), P08659; 6.9% of 360,000 active; purified FLuc, Km substrates, luminescence inhibition; AID 588342, 2011; Potency, µM (highest dose often 57.5 µM), actives largely listed as inhibitors; also: nearly all actives have a fitted effect of over 55% in size
Target sequence (P08659 whole entry, looked up): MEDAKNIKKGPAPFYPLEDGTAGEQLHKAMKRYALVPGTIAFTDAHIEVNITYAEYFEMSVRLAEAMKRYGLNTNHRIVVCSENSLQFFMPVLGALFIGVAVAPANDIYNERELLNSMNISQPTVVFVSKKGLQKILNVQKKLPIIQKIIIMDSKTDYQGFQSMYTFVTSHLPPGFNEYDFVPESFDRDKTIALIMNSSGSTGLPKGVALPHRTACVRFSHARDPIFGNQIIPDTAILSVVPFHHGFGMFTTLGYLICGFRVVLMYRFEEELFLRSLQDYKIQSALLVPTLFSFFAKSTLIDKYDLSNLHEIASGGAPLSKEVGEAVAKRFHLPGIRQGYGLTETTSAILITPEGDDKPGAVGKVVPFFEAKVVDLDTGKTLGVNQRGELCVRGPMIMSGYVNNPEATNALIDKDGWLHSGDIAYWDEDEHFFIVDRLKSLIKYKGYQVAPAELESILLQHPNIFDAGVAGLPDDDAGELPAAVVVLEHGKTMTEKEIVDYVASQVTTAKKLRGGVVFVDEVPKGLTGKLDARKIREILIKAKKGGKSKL
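Purified P. pyralis luciferase, 10 nM final, with Km-level 10 uM D-luciferin and 10 uM ATP in 50 mM Tris acetate pH 7.5, 10 mM Mg acetate, 0.01% Tween-20, 0.05% BSA; 6-point qHTS titration about 60 µM downward; luminescence read.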
Hits are given with their value; i = inactive; ? = inconclusive; nt = no result given; [ ] = another dose, or the depositor's remark. Only some compounds are listed: those with a hit (about 7.3% of all), similar ones and a draw of the others. Calls follow the shape of the dose curve; as a rule, active = well fitted curve in the direction sought with a large enough effect; inconclusive = small, poorly fitted or top-dose-only effect, or another doubt; inactive = no such curve, though single readings can be large; an effect the other way counts as inactive or inconclusive.

SMILES	NPC1 prom act	SMN2 splice up	KinaseGlo FLuc	Rab9 promoter act	FLuc counter
CC(=O)N1CCCC1c1nc2ccccc2n1Cc1cccc(C)c1 (configuration not stated)	nt	nt	nt	nt	i
COc1ccc(-c2cnc(C)o2)cc1S(=O)(=O)Nc1ccc(C)c(N(C)C)c1	nt	nt	nt	nt	i
COc1cccc(NC(=O)CCC(=O)N2Cc3ccccc3Oc3ncccc32)c1	nt	nt	nt	nt	i
O=[N+]([O-])c1cccnc1NCCNc1ncc(C(F)(F)F)cc1Cl	3.5µM	13µM	i	2.2µM	11µM
CCOC(=O)Nc1ccc2c(c1)OCO2	?	i	i	?	?
CCCCc1cc2c(cn1)=C(OC(=O)CCC(=O)OC)C(C)(OC(=O)CC)C(=O)C=2 (configuration not stated)	nt	i[9.22 µM]	i[7.66 µM]	nt	nt
COC(=O)Cc1c(C)nc2nc(-c3ccc(OC)cc3)[nH]n2c1=O	i	i	i	i	15µM
NS(=O)(=O)c1ccc(NC2=CC(=O)C(=O)c3ccccc32)cc1	i	nt	nt	i	i
CCOCC(=O)Nc1ccc(-c2cn3cccnc3n2)cc1	i	i	i	i	?
Cn1ccc2cc(-c3csc(N4CCC(C(N)=O)CC4)n3)ccc21	2.8µM	nt	nt	1.3µM	12µM
COc1cc(O)c2c(=O)c(-c3ccc(O[C@@H]4O[C@H](CO)[C@@H](O)[C@H](O)[C@H]4O)cc3)coc2c1	1.6µM	nt	nt	4µM	17µM
O=C(CCC1CCCCC1=O)c1ccccc1 (configuration not stated)	i	i	i	i	?
O=C(Nc1ccc(Cl)c(Cl)c1)C1=Cc2ccccc2OC1	?	?	i	2.5µM	11µM
CN(C)c1ccc(C2Nc3ccccc3C(=O)N2CCCN2CCOCC2)cc1 (configuration not stated)	i	nt	nt	i	4.8µM
Cc1ccc(N(CC(=O)Nc2ccc3c(c2)OCCO3)S(C)(=O)=O)cc1	?	nt	i	?	19µM
Cc1cccc(-c2nc3ccccc3c(=O)[nH]2)c1	2.8µM	nt	nt	3.2µM	11µM
Cc1ccc(C)n1-c1c(C(=O)NCCC(C)C)sc2ncccc12	nt	nt	nt	nt	i
Cc1ccc(C(=O)N/C(=C\c2ccccc2)C(=O)OCc2ccccc2)cc1	?	20µM	i	?	15µM
CCCSc1nsc(NC(=O)CCC)n1	2.8µM	5µM	i	1.4µM	12µM
O=C(Nc1scc(-c2ccccc2)c1C(=O)O)c1ccco1	i	?	i	i	11µM
COC(=O)c1ccc(NC(=O)Nc2ccc(F)c(Cl)c2)cc1	i	i	i	i	27µM
Cc1ccc(NC(=O)N2CCc3ccccc32)cc1	0.708µM	1.26µM	?	0.631µM	0.536µM
O=c1[nH]c(-c2ccncc2)nc2ccccc12	i	i	i	i	?
CC(C)CCNC(=O)C(=O)Nc1c2c(nn1-c1ccccc1)CS(=O)(=O)C2	nt	nt	nt	nt	i
NC(=O)C1CCN(c2nc(-c3ccccc3[N+](=O)[O-])cs2)CC1	nt	nt	nt	nt	i
SMILES	NPC1 prom act	SMN2 splice up	KinaseGlo FLuc	Rab9 promoter act	FLuc counter
Cc1nn(Cc2noc(C(=O)NCc3cccc(F)c3)n2)c(C)c1Br	nt	i	nt	nt	i
CS(=O)(=O)Nc1ccc(C(=O)Nc2ccccc2Cl)cc1	i	i	i	i	i
CCOc1ccc(CC(=O)NCc2ccc3c(c2)CCN3C(=O)c2ccccc2)cc1OCC	nt	nt	nt	nt	i
N#C/C(=C(/O)c1ccco1)c1nc2ccccc2[nH]1	i	i	i	?	19µM
C/C(=N\OC(=O)c1cccc(C(F)(F)F)c1)c1sc(-c2ccccc2)nc1C	3.5µM	25µM	i	4µM	i
Cc1ccc(OCc2ccoc2C(=O)O)cc1C	i	i	i	i	19µM
COc1ccc(CCN(C)C(=O)c2cc(-c3ccccc3)nc3ccc(C)cc23)cc1OC	?	nt	nt	i	2.4µM
Nc1ccccc1Nc1cc(-c2cccc(Cl)c2)nn1-c1ccccc1	i	i	i	i	27µM
CCc1ccc(OCC(=O)N/N=C\c2ccco2)c([N+](=O)[O-])c1	i	i	i	i	11µM
O=C(NCc1ccco1)c1ccc(Cn2c(SCc3ccccc3F)nc3cccnc32)cc1	nt	nt	nt	nt	8.49µM
COc1cccc(NC(=O)Cn2c(=O)n(-c3cccc(OC)c3)c(=O)c3c4c(sc32)CCCC4)c1	nt	i	nt	nt	i
O=C(N/N=C/c1cc(Br)cs1)c1ccc2c(c1)OCCO2	i	nt	nt	?	1.3µM
Cc1ccc2nc(NC(=O)CS(=O)(=O)Cc3ccccc3)sc2c1	i	nt	nt	i	i
CC(=O)Nc1cccc(/C(C)=N/NC(N)=S)c1	i	i	i	i	i
CCNC(=O)C1CCN(c2nc3ccccc3nc2C(F)(F)F)CC1	nt	nt	nt	nt	i
c1csc(-c2nc(CN3CCSCC3)cs2)c1	?	nt	nt	0.398µM	2.39µM
CC(=O)Nc1nc(-c2cccs2)cs1	?	i	i	i	?
COC(=O)c1cnn(-c2cc(Oc3ccccc3)ncn2)c1N	?	nt	nt	2.5µM	?
COc1cc(NC(=O)N2CCC(CN3CCOCC3)CC2)cc(OC)c1OC	nt	nt	nt	nt	i
CC1(C)Cc2nc3sc4c(SCC(=O)O)ncnc4c3cc2CO1	?	nt	nt	?	0.38µM
COc1cccc(C2=NN(C(=O)c3ccco3)C(c3ccco3)C2)c1 (configuration not stated)	i	nt	nt	i	11µM
COc1cc(-c2nc3ccccn3c2/N=C/c2ccc(F)cc2)ccc1O	i	i	i	i	?
Cc1ccc(C(=O)NCCc2csc(-c3cccnc3)n2)cc1	i	?	i	?	5.4µM
COc1ccccc1NC(=O)C1CCN(S(=O)(=O)c2cn(C)cn2)CC1	nt	nt	nt	nt	i
Cc1ccc(S(=O)(=O)Oc2ccc(N=Nc3ccc(-c4ccc(N=Nc5c(O)ccc6cc(S(=O)(=O)O)cc(S(=O)(=O)O)c56)c(C)c4)cc3C)cc2)cc1	nt	i	nt	nt	nt
SMILES	NPC1 prom act	SMN2 splice up	KinaseGlo FLuc	Rab9 promoter act	FLuc counter
O=C(CS(=O)(=O)c1cccc2nsnc12)NCc1ccccc1	nt	nt	nt	nt	i
Cc1nc2ccccc2c2oc(C(=O)Nc3ccc4c(c3)OCCO4)cc12	i	i	i	i	15µM
Cc1ccc(CSc2nnc(C)c(=O)[nH]2)cc1	i	i	i	i	17µM
C/C(=C\C(=O)c1ccccc1)Nc1ccc2c(c1)OCO2	2.8µM	22µM	i	4µM	3.8µM
O=C1N=C(N2CCCCC2)S/C1=C/C1=Cc2ccccc2OC1	i	i	i	i	2.4µM
O=C(c1ccccc1)c1ccc(Cn2cc(-c3ccccc3)nn2)cc1	i	nt	nt	i	13.5µM
CCS(=O)(=O)c1nc(S(=O)(=O)c2ccc(C)cc2)c(NCc2ccccc2Cl)s1	nt	i	nt	nt	i
CN(C)S(=O)(=O)c1cccc(C(=O)NCCc2ccccc2)c1	0.794µM	11.2µM	i	1.41µM	7.57µM
COc1cc(NC(=O)C(NS(=O)(=O)c2ccc3c(c2)CCCC(=O)N3)C(C)C)cc(OC)c1 (configuration not stated)	nt	nt	nt	nt	i
Cc1cccc(N2CCN(S(=O)(=O)c3ccc4oc(=O)c5ncn(C)c5c4c3)CC2)c1C	nt	i	nt	nt	i
Fc1cccc(C2NN=C(c3ccccc3)S2)c1 (configuration not stated)	2.2µM	11µM	i	2.8µM	1.1µM
O=C(NCCc1ccccc1Cl)c1ccc2c(c1)nc1n2CCOC1	nt	nt	nt	nt	4.8µM
